The values below come from PubChem BioAssay (NCI).

Each structure is given as a SMILES string. Compounds without any hit were thinned out: in the full panel of roughly 83,000, 20% have a hit.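 Testing used 96-well plates and a 48-hour single-concentration exposure. Example: -40 means 40% of the starting cells died.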 A number with no mark means an inactive call. Calls of active or inactive are those of the source. Rule for the calls: active = growth percent below 10; inactive = the rest.

The subject of the assay is HL-60(TB) leukemia. The assay is described as follows: NCI-60 one-dose screen, 48 h (100 = growth as untreated, 0 = no growth, -100 = all killed). Conditions: 10 µM unless noted.
Consider `CCCCC(CC)COC(=O)C[N+](C)(C)CCOC(c1ccccc1)c1ccccc1` (stereo not given), for which the growth is -56.7% (active).

Regarding `c1ccc2[nH]c(-c3ccc(Nc4nc(N5CCCC5)nc5[nH]ncc45)cc3)nc2c1`, the growth was -32.8% (active).

Consider `CCN(CC)CCC(C(=O)O)(c1ccccc1)c1ccccc1`, for which the growth is 93.5%.

Regarding `CN1CCN(c2ccc(-c3ccc4ncc(C#N)c(Nc5ccc(F)c(Cl)c5)c4c3)cc2)CC1`, the growth is 22.3%.

On to `Clc1ccccc1N=Cc1ccc2c(c1)OCO2`, for which the growth was 94.6%.

For the molecule `C1=CC2=CC=C3C=CC=C4C(c5nc6c7ccccc7c7ccccc7c6[nH]5)=CC(=C1)C2C34` (stereo not given), the growth is 111%.

For the molecule `Nc1ncnc2c1C(c1ccc(Br)cc1)c1sc3c(F)cccc3c1O2` (stereo not given), the growth was 119%.

Regarding `COc1ccc(C(Cc2ccccc2)NCCN2CCOCC2)cc1` (stereo not given), the growth was 93.8%.

Take `COc1ccc(Cn2cc3c(c2-c2ccccc2)CCc2cnoc2-3)cc1`: the growth was 4.48% (active).

`COC(=O)/C=C1/SC(=Nc2ccc([N+](=O)[O-])cc2)N(CCc2c[nH]c3ccc(O)cc23)C1=O`: the growth is 32.2%.

In the case of `COc1ccc(C2=NN3C(C2)c2cc(Br)ccc2OC3c2ccncc2)cc1` (stereo not given), the growth is 93.5%.

Turning to `CCOC(=O)c1cnn2c(-c3ccc(Cl)cc3)nc(NCc3ccccc3)nc12`, the growth was 82.7%.

Take `OCC(O)C(O)C(O)C(/C=N/Nc1ccccc1)=N/Nc1ccccc1` (stereo not given): the growth is 98.6%.

Regarding `O=C1c2ccccc2CCC1(Br)Br`, the growth is -31.3% (active).

Turning to `[2H]C([2H])([2H])Oc1ccc(/C=C/C(=O)/C=C(/C=C/c2ccc(OC([2H])([2H])[2H])c(OC([2H])([2H])[2H])c2OC([2H])([2H])[2H])OB(F)F)c(OC([2H])([2H])[2H])c1OC([2H])([2H])[2H]`, the growth was 52.3%.

`Nc1ccc(F)c(Cl)c1F`: the growth is 95.6%.

Turning to `O=C1/C(=C/c2ccccc2)CCC/C1=C\c1ccccc1`, the growth is 97.8%.

In the case of `Cc1cccc(NC(=O)N/C(N)=N/c2nc3ccccc3s2)c1`, the growth was 5.69% (active).

Turning to `CC1CCC(C(C)C)C(NN)C1` (stereo not given), the growth is 70.2%.

Turning to `NC(CSC(c1ccccc1)(c1ccccc1)c1cccc2ccccc12)C(=O)O` (stereo not given), the growth was 88.5%.

Consider `N#Cc1ccc(NC(=O)Nc2ccc(Cc3ccc(NC(=O)Nc4ccc(C#N)cc4)cc3)cc2)cc1`, for which the growth is 22.4%.

As for `CN1CCN(C(=O)[C@@]2(C)CC[C@]3(C)CC[C@]4(C)C(=CC[C@@H]5[C@@]6(C)C/C(=C/c7ccncc7)C(=O)C(C)(C)[C@@H]6CC[C@]54C)[C@@H]3C2)CC1`, the growth was -8.87% (active).

For `O=C(c1ccc(Cl)cc1Cl)N1c2ccccc2Sc2ccccc21`, the growth is 35.8%.

For the molecule `Nc1nc(N)c(-c2ccc(Cl)cc2)c(/C=C/c2ccc([N+](=O)[O-])cc2)n1`, the growth is 47.8%.

As for `CCOc1nc(-c2ccccc2)cc2c(O)c(C(=O)NCCCO)[nH]c(=O)c12`, the growth is 177%.

As to `OCCN1CCN(c2cc(-c3cccc(OC(F)(F)F)c3)nc3ccc(N4CCCC4)cc23)CC1`, the growth was 62.8%.

For the molecule `O=C1/C(=C/c2ccc([N+](=O)[O-])s2)Oc2ccccc21`, the growth is -7.99% (active).

With `Oc1cccc2oc(=S)[nH]c12`, the growth was 121%.

Turning to `O=C1CNc2cc(Cl)ccc2N1`, the growth is 99.7%.

As to `COc1ccc(-n2cc(COc3ccc4c5ccnc(C)c5n(CC(C)C)c4c3)nn2)cc1`, the growth was -10.6% (active).

For `CCN(CC)S(=O)(=O)c1ccc(S(=O)(=O)N2CCC[C@@H](C(=O)N3CCN(c4nc(C(C)C)no4)CC3)C2)cc1`, the growth is 68.5%.

On to `CC1CC2Oc3ccc(Cl)cc3C(=O)N2O1` (stereo not given), for which the growth was 110%.

Turning to `O=c1c2c3c(sc2nc(N/N=C/c2cn(-c4ccccc4)nc2-c2ccc(Cl)cc2)n1Cc1ccccc1)CCCC3`, the growth was -32.4% (active).

Take `CCCn1cc(/C=N\N=C2\C(=O)Nc3ccc(C)cc32)c2ccccc21`: the growth is -22.6% (active).

As to `CCOC(=O)C1=C(C)N=c2s/c(=C\c3cc(Cl)ccc3O)c(=O)n2C1c1ccc(OC)cc1` (stereo not given), the growth was 98%.

As to `Clc1ccc2c(c1)C[C@H]1C[C@@H](c3cccs3)N2O1`, the growth was 107%.

For the molecule `CN(C)c1ccc(/C=N/NC(=O)c2ccccc2Nc2cccc(C(F)(F)F)c2)cc1`, the growth was 92.1%.

Regarding `CC[C@]12C=CCN3CC[C@@]4(c5ccc(OC)cc5N(C)[C@H]4[C@@](O)(C(=O)OC)[C@@H]1OC(=O)CCC(=O)N[C@@H](Cc1c[nH]c4ccccc14)C(=O)OC)[C@@H]32`, the growth was -5.33% (active).

Regarding `Cc1ccc(-c2noc(C)n2)cc1`, the growth was 100%.

For `O=C(NNC(=S)Nc1ccccc1)c1cc2ccc1CCc1ccc(cc1)CC2`, the growth was 77.1%.
